Bioassay records deposited in PubChem by several laboratories.
The list is not random: actives were taken first. Their share in the collection is about 3.4%.
APP 5'UTR act: APP 5'UTR luciferase reporter activation; SH-SY5Y APP 5'UTR luciferase reporter, luminescence; zero percent = DMSO vehicle wells; activation, % at 2 µM; 190,000 tested, 1% active; AID 1276;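 active means activation above a set limit, based on mean plus 3 SD of controls, cut at about 140% in these data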
hcDAF12 agonist: H. contortus DAF-12 activation, primary screen. 370,000 tested, 1.4% active. HEK293 hcDAF-12 lit1-tk-luc reporter, luminescence; 0% DMSO, 100% Δ7-dafachronic acid. activation, % at 6.8 µM;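 active means activation above the mean of all tested compounds plus 3 SD, cut at about 5.5% in these data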;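 further: 100% = response to 3 µM Δ7-dafachronic acid high control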
ssDAF12 agonist: activators of S. stercoralis DAF-12 nuclear receptor | HEK293 ssDAF-12/GRIP1 lit1-tk-luc reporter, luminescence; % of 3 µM dafachronic acid response | activation, % at 6.8 µM | 370,000 tested, 1% active | AID 652126;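 active means activation above the mean over all tested compounds plus 3 SD, cut at about 0.9% in these data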;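 further: 0% = DMSO-only wells and 100% = 3 µM delta7-dafachronic acid wells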
NF-kB expr up: compounds increasing NF-kB expression in human neuronal cells; NF-kB reporter expression; active compounds read high; fold change at 12.5 µM; 190,000 tested, 1.6% active; in the data active means fold change above about 3.3
hgDAF-12 ag: agonists of H. glycines DAF-12 nuclear receptor | 370,000 tested, 1.8% active | activation, % at 6.8 µM | AID 687014 | HEK293 GAL4-hgDAF12 UAS-luciferase reporter, agonist luminescence; normalized to butyrate control;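 active means activation above a cutoff set at the mean of all screened compounds plus 3 SD, cut at about 10% in these data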;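 further: 0% = DMSO wells and 100% = sodium butyrate wells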
LXRb hcDAF ctr: counter-screen for hcDAF-12 agonists: agonists of human LXR-beta | activation, % at 6.8 µM | AID 743027 | 3,400 tested, under 10 active | shares compounds with hcDAF12 agonist | HEK293 Gal4-LXR tk-luc reporter, luminescence, 24 h; normalized: DMSO 0%, positive control 100%;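 active means mean percent activation of the reporter above a cutoff set as the average over tested compounds plus their standard deviation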
Target sequence (P55055 whole entry, looked up, the tested form may be a part): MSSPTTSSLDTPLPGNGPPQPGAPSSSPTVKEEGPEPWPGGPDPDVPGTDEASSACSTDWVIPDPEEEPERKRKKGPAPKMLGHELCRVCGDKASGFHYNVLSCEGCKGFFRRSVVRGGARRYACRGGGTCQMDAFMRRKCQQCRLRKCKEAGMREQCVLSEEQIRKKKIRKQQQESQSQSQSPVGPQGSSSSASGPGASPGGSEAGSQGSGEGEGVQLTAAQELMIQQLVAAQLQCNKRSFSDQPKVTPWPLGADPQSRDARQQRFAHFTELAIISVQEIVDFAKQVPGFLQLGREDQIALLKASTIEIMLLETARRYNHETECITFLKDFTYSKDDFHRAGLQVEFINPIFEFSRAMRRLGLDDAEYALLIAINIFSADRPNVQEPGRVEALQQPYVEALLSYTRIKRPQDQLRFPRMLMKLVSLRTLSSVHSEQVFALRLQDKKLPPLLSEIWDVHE
hcDAF12 ag: confirmation of H. contortus DAF-12 agonists; shares compounds with hcDAF12 agonist; activation, % at 6.8 µM; HEK293 hcDAF-12 lit1-tk-luc reporter, luminescence; % of Δ7-dafachronic acid response; 3,400 tested, 61% active;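 active means mean activation across triplicate tests above the threshold derived from the earlier primary screen, cut at about 5.5% in these data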;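 further: 0% = DMSO only wells and 100% = 3 µM Δ7-dafachronic acid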
* = called active by the depositor.

How did NC1=NC(=O)/C(=C\c2ccc(-c3ccc(Cl)cc3)o2)S1 do in these assays?
hcDAF12 agonist: 6.5*; ssDAF12 agonist: 0.9*; hgDAF-12 ag: 5; LXRb hcDAF ctr: 0; hcDAF12 ag: 7.7*

What do the screens show for `N=c1oc2ccccc2cc1-c1nc2ccccc2c(=O)[nH]1`?
APP 5'UTR act: 4; hcDAF12 agonist: 8.3*; ssDAF12 agonist: 0; NF-kB expr up: 0.96; hgDAF-12 ag: 1; LXRb hcDAF ctr: 0; hcDAF12 ag: 5

What do the screens show for `COc1ccc(CCNC(=O)COC(=O)C23CC4CC(CC(C4)C2)C3)cc1`?
APP 5'UTR act: -8; hcDAF12 agonist: 6.8*; ssDAF12 agonist: 0; NF-kB expr up: 0.98; hgDAF-12 ag: 5; LXRb hcDAF ctr: 0; hcDAF12 ag: 1

How did CCCC1CCC2(CCCN2CCOC(=S)Nc2ccccc2Br)CC1 (configuration not stated) do in these assays?
hcDAF12 agonist: -1; ssDAF12 agonist: -1; hgDAF-12 ag: 1

How did O=C(CCc1ccccc1)Nc1nc2c(F)cc(F)cc2s1 do in these assays?
hcDAF12 agonist: 2; ssDAF12 agonist: -1; hgDAF-12 ag: 8

How did O=C(NCC1CCCO1)c1cc2c(s1)CCC2 (configuration not stated) do in these assays?
APP 5'UTR act: 7; hcDAF12 agonist: 7.7*; ssDAF12 agonist: -2; NF-kB expr up: 1.8; hgDAF-12 ag: 4; LXRb hcDAF ctr: 0; hcDAF12 ag: 2

Results for N#CCOc1ccccc1/C=C/c1nc2ccccc2c(=O)[nH]1 ?
hcDAF12 agonist: 0; ssDAF12 agonist: -1; hgDAF-12 ag: 5

Results for COc1cc(C#Cc2c(C=O)n(C)c3ccccc23)cc(OC)c1 ?
hcDAF12 agonist: 6.9*; ssDAF12 agonist: 0; hgDAF-12 ag: 1; LXRb hcDAF ctr: 0; hcDAF12 ag: 3

How did CCc1ccc(N2Cc3ccccc3C2)cc1 do in these assays?
hcDAF12 agonist: 6.9*; ssDAF12 agonist: 1; hgDAF-12 ag: 29*; LXRb hcDAF ctr: 1; hcDAF12 ag: 7.7*

What do the screens show for `CCOC(=O)C1(Cc2ccccc2)CCN(Cc2ccccc2[N+](=O)[O-])CC1`?
hcDAF12 agonist: 0; ssDAF12 agonist: -2; hgDAF-12 ag: -1

What do the screens show for `CN1/C(=C\C(=O)c2cccc([N+](=O)[O-])c2)Sc2ccccc21`?
hcDAF12 agonist: 7.7*; ssDAF12 agonist: 0; hgDAF-12 ag: 13*; LXRb hcDAF ctr: 1; hcDAF12 ag: 5.9*

How did Cc1ccc(/C(O)=C2\C(=O)C(=O)N(Cc3cccnc3)C2c2ccccc2[N+](=O)[O-])cc1 (configuration not stated) do in these assays?
APP 5'UTR act: -11; hcDAF12 agonist: 9.7*; ssDAF12 agonist: 1.7*; NF-kB expr up: 1.2; hgDAF-12 ag: 13*; LXRb hcDAF ctr: 0; hcDAF12 ag: 6.8*

What do the screens show for `CCOC(=O)CC[C@@]1(C(=O)OCC)C[C@@H](CC(=O)NCCc2ccccc2OC)C(=O)N2CCCC=C21`?
hcDAF12 agonist: -1; ssDAF12 agonist: -1; hgDAF-12 ag: -3

How did COc1ccc(-c2nnc(SCC(=O)Nc3ccc4cn[nH]c4c3)n2Cc2ccco2)cc1 do in these assays?
hcDAF12 agonist: 7.4*; ssDAF12 agonist: 1; hgDAF-12 ag: 4; LXRb hcDAF ctr: 0; hcDAF12 ag: 5

Results for CCOC(=O)c1c(C)oc2c1c1c(c3ccccc32)OCN(Cc2ccccn2)C1 ?
APP 5'UTR act: 25; hcDAF12 agonist: 6.8*; ssDAF12 agonist: 1.2*; NF-kB expr up: 2.2; hgDAF-12 ag: 6; LXRb hcDAF ctr: 1; hcDAF12 ag: 8.5*

How did O=C(NCCOc1ccccc1)c1ccccc1NC(=O)C1CCCO1 (configuration not stated) do in these assays?
APP 5'UTR act: 132; hcDAF12 agonist: 9.0*; ssDAF12 agonist: 1; NF-kB expr up: 2.8; hgDAF-12 ag: 11*; LXRb hcDAF ctr: 1; hcDAF12 ag: 10*

What do the screens show for `COC(=O)[C@]12C[C@H](CC(=O)N3CCSCC3)C(=O)N(Cc3ccco3)C1=C[C@H](C1CCCC1)O[C@@H]2C`?
hcDAF12 agonist: 0; ssDAF12 agonist: -1; hgDAF-12 ag: 2

How did COc1ccc(NC(=O)c2ccc(Br)o2)cc1 do in these assays?
APP 5'UTR act: 47; hcDAF12 agonist: 0; ssDAF12 agonist: 0; NF-kB expr up: 2.7; hgDAF-12 ag: 9

How did CN1/C(=C\C(=O)c2cccs2)Sc2ccccc21 do in these assays?
APP 5'UTR act: 168*; hcDAF12 agonist: 21*; ssDAF12 agonist: 2.9*; NF-kB expr up: 7.5*; hgDAF-12 ag: 17*; LXRb hcDAF ctr: 2; hcDAF12 ag: 21*

Results for O=C(c1ccccc1)c1ccccn1 ?
APP 5'UTR act: -2; hcDAF12 agonist: 0; ssDAF12 agonist: -1; hgDAF-12 ag: -2

What do the screens show for `C=CC[C@@H](CC(=O)N(CCO)Cc1ccccc1)C(=O)N[C@H](COC(=O)[C@@H](CC=C)Cc1ccc(F)cc1)c1ccccc1`?
hcDAF12 agonist: 7.6*; ssDAF12 agonist: -1; hgDAF-12 ag: 0; LXRb hcDAF ctr: 0; hcDAF12 ag: 1

What do the screens show for `CCCCNS(=O)(=O)CC1NCc2ccccc21` (configuration not stated)?
hcDAF12 agonist: 0; ssDAF12 agonist: -1; hgDAF-12 ag: 3

What do the screens show for `O=C(NCCc1c[nH]c2ccccc12)OCc1cn(Cc2cccc(Cl)c2)nn1`?
hcDAF12 agonist: 6.6*; ssDAF12 agonist: -1; hgDAF-12 ag: 7; LXRb hcDAF ctr: 0; hcDAF12 ag: -1

How did Fc1cccc(-c2nnn3c2nc(Cl)c2ccccc23)c1 do in these assays?
APP 5'UTR act: 20; hcDAF12 agonist: 8.3*; ssDAF12 agonist: 1; NF-kB expr up: 0.76; hgDAF-12 ag: 12*; LXRb hcDAF ctr: 0; hcDAF12 ag: 6.4*

How did CCCC[C@H]1C2CC(OC(=O)Nc3cccc(C#N)c3)C(C2)[C@H]2CCCCN21 (some centres not stated) do in these assays?
hcDAF12 agonist: -2; ssDAF12 agonist: 0; hgDAF-12 ag: 0

Results for C=CCNC1CCC12CCC(c1ccccc1)CC2 (configuration not stated) ?
hcDAF12 agonist: 3; ssDAF12 agonist: -1; hgDAF-12 ag: 1

How did CCn1cc(Br)c(C(=O)Nc2nccs2)n1 do in these assays?
APP 5'UTR act: 2; hcDAF12 agonist: 6.0*; ssDAF12 agonist: 0; NF-kB expr up: 0.92; hgDAF-12 ag: 11*

What do the screens show for `COc1ccc(OC)c(S(=O)(=O)N2CCCC(c3noc(-c4ccc(C)cc4)n3)C2)c1` (configuration not stated)?
hcDAF12 agonist: -2; ssDAF12 agonist: -2; hgDAF-12 ag: 0

Results for C[C@H]1COc2cccc(N3CCSCC3)c2S(=O)(=O)N1C ?
hcDAF12 agonist: 2; ssDAF12 agonist: -2; hgDAF-12 ag: -2
